Results from paper PMC4336329 (PLoS ONE, 2015).
Among all 310,000 compounds or so, about 14,000 (4.5%) showed an effect of 50% or more. Effects have a minus sign here. This excerpt belongs to a sample that is enriched for strong results.
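Note: peak tail current of the secondary pulse compared with the same well before compound.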

Each compound was assayed against human ether-à-go-go-related gene (hERG) potassium channel (human, UniProt Q12809) (assay: primary screen, population patch clamp on CHO cells stably expressing hERG; higher = less effect of the substance).
Chain of human ether-à-go-go-related gene (hERG) potassium channel (Q12809 whole entry, looked up): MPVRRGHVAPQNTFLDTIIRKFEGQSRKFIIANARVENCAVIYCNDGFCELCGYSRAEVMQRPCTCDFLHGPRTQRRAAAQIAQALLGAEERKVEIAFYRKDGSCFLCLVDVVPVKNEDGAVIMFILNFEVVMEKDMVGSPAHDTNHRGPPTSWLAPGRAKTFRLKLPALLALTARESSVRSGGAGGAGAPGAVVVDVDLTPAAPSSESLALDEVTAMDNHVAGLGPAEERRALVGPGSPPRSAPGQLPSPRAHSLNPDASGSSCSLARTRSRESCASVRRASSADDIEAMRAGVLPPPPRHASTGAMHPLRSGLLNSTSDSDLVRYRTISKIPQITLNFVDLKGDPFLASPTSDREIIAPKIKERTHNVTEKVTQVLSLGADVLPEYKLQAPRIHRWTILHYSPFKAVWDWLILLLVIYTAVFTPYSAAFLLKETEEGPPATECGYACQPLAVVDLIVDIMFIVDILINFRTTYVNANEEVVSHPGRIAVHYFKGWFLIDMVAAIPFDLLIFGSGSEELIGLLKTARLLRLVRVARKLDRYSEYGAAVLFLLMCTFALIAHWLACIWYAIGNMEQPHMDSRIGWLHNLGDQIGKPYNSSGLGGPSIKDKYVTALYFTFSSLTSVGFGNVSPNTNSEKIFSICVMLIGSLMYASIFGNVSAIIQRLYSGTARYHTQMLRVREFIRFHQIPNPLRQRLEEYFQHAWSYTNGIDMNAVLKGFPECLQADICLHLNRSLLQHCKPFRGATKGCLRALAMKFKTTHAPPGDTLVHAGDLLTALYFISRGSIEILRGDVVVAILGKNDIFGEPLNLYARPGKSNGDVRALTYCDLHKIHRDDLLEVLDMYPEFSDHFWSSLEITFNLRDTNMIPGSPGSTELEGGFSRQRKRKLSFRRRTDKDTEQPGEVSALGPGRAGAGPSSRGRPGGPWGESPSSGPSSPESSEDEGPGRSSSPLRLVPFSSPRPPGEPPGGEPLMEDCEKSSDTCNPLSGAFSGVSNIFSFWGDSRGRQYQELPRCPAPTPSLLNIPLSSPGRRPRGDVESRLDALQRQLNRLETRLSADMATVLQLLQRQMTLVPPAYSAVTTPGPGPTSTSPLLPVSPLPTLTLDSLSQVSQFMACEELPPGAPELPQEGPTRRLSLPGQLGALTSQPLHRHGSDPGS
For CCCCc1nc2ccccc2n1CC(=O)NN, the “hERG current change (%, negative = inhibition) at 10uM” value was 16.3%.
For CCCN(CCC)CCCNC(=O)c1cc2cc3ccc(OC)cc3nc2o1, the “hERG current change (%, negative = inhibition) at 10uM” value was -52.8%.
For COc1ccc(N2C(=O)CC(N3CCCC4CCCCC43)C2=O)cc1 (stereo not shown), the “hERG current change (%, negative = inhibition) at 10uM” value was 1.28%.
For Cc1ccc(NC(=S)NC2CC3CCC(C2)N3Cc2ccco2)cc1C (stereo not shown), the “hERG current change (%, negative = inhibition) at 10uM” value was -36.1%.
O=C(NCCCN1CCCC1)c1ccc(CS(=O)(=O)c2ccc(Cl)cc2)o1 was tested, and the “hERG current change (%, negative = inhibition) at 10uM” value was -6.15%.
With COC(=O)C1=C(c2ccc(F)cc2OCc2ccccc2)C[C@@H]2CC[C@H]1N2C the “hERG current change (%, negative = inhibition) at 10uM” value was -52%.
In the case of CC[n+]1c(/C=C/c2ccc(OC(C)=O)c(OC)c2)ccc2ccccc21.[I-], the “hERG current change (%, negative = inhibition) at 10uM” value is reported as -4.85%.
For COC(=O)C(=O)/C=C(\O)c1ccc(C)cc1, the “hERG current change (%, negative = inhibition) at 10uM” value was -2.4%.
In the case of CCOc1nc2ccccc2cc1C=O, the “hERG current change (%, negative = inhibition) at 10uM” value is reported as -5.31%.
In the case of Cc1ccc(C)c2c1cc(C)c1nnc(SCC(=O)Nc3nc4c(s3)CCCC4)n12, the “hERG current change (%, negative = inhibition) at 10uM” value is reported as 1.01%.
c1ccc(CCNc2ncnc3ccccc23)cc1 was tested, and the “hERG current change (%, negative = inhibition) at 10uM” value was -43.2%.
With CCOc1ccccc1CN1CCN(CC2CC2)CC1CCO (stereo not shown) the “hERG current change (%, negative = inhibition) at 10uM” value was -2.67%.
For Cn1c(CCc2ccccc2)nnc1SCC(N)=O, the “hERG current change (%, negative = inhibition) at 10uM” value was 15.3%.
With Fc1cccc(CCNCc2ccccn2)c1 the “hERG current change (%, negative = inhibition) at 10uM” value was -6.71%.
For Cc1cccn2c(=O)c(C=O)c(N3CCN(c4ccc(F)cc4)CC3)nc12, the “hERG current change (%, negative = inhibition) at 10uM” value was -22.1%.
In the case of CC(C)Cn1nc(C(=O)Nc2cccc(S(=O)(=O)N3CCCC3)c2)c2ccccc2c1=O, the “hERG current change (%, negative = inhibition) at 10uM” value is reported as -7.01%.
In the case of CCc1cc2ccccc2nc1Cl, the “hERG current change (%, negative = inhibition) at 10uM” value is reported as 6.29%.
Cc1nc2c3ccccc3nc(NNC(=O)CCC(=O)N3CCN(c4ccc(F)cc4)CC3)n2n1 was tested, and the “hERG current change (%, negative = inhibition) at 10uM” value was -53.2%.
O=C(CN1CCN(CCN2C(=O)c3cccc4cccc(c34)C2=O)CC1)c1ccc(F)cc1 was tested, and the “hERG current change (%, negative = inhibition) at 10uM” value was -42.4%.
With COc1cccc(C(=O)N2CCOCC2)c1 the “hERG current change (%, negative = inhibition) at 10uM” value was 20.2%.
CC(C)CN(C(=O)c1ccc(S(=O)(=O)N2CCCC2)cc1)C1CCS(=O)(=O)C1 (stereo not shown) was tested, and the “hERG current change (%, negative = inhibition) at 10uM” value was -3.52%.
In the case of Cc1c(CC(=O)N2CCN(C(=O)C3COc4ccccc4O3)CC2)c(=O)oc2c(C)c(O)ccc12 (stereo not shown), the “hERG current change (%, negative = inhibition) at 10uM” value is reported as -20%.
In the case of O=C(c1cccs1)N1CCN(CCc2ccccc2)CC1, the “hERG current change (%, negative = inhibition) at 10uM” value is reported as -48.6%.
With O=[N+]([O-])c1ccccc1/C=N\N1CCN(Cc2ccccc2Cl)CC1 the “hERG current change (%, negative = inhibition) at 10uM” value was 9.77%.
Cc1ccc(-c2csc(NC(=O)c3ccc([N+](=O)[O-])o3)n2)cc1 was tested, and the “hERG current change (%, negative = inhibition) at 10uM” value was 6.85%.
For CC(/C=N/NC(=O)c1nn(C)c(C)c1Br)=C\c1ccccc1, the “hERG current change (%, negative = inhibition) at 10uM” value was -53.8%.
In the case of COc1ccc(CN(C(=O)c2nsc(Cl)c2Cl)C(C(=O)NC2CCCC2)c2ccc(C)cc2)cc1 (stereo not shown), the “hERG current change (%, negative = inhibition) at 10uM” value is reported as -12.4%.
For COc1ccc(CN2CCCC(C(=O)N3CCc4ccccc4C3)C2)cc1OC (stereo not shown), the “hERG current change (%, negative = inhibition) at 10uM” value was -62%.
COc1ccc(SC[C@H](Cc2ccccc2)N2CC[C@@H](O)CCC2=O)cc1 was tested, and the “hERG current change (%, negative = inhibition) at 10uM” value was -8.62%.
In the case of CN1CCN(c2ccc([N+](=O)[O-])cc2C(=O)c2ccccc2)CC1, the “hERG current change (%, negative = inhibition) at 10uM” value is reported as -54.2%.
CCOC(=O)c1cc(-c2nnc(SCC(=O)Nc3ccc(F)cc3)o2)c(C)nc1C was tested, and the “hERG current change (%, negative = inhibition) at 10uM” value was 7.9%.
COCCN1CC(=O)N2C(c3cccc(OC)c3)c3[nH]c4ccccc4c3C[C@H]2C1=O (stereo partly shown) was tested, and the “hERG current change (%, negative = inhibition) at 10uM” value was -38.6%.
With Cc1ccccc1NC(=O)CN1C(=O)N/C(=C\c2ccc(N3CCOCC3)c(F)c2)C1=O the “hERG current change (%, negative = inhibition) at 10uM” value was 10.8%.
COc1ccc(N(C)S(=O)(=O)c2cccc(C(=O)NCC(c3ccco3)N3CCCC3)c2)cc1 (stereo not shown) was tested, and the “hERG current change (%, negative = inhibition) at 10uM” value was -33.9%.
For Brc1ccccc1OCCOc1cccc2cccnc12, the “hERG current change (%, negative = inhibition) at 10uM” value was 14.1%.
With Cn1c(=O)c2c(nc(CN3CCC(C(N)=O)CC3)n2CCc2ccccc2)n(C)c1=O the “hERG current change (%, negative = inhibition) at 10uM” value was 4.44%.
O=C(COc1cc2oc(=O)c3c(c2cc1Cl)CCC3)Nc1cccnc1 was tested, and the “hERG current change (%, negative = inhibition) at 10uM” value was 6.03%.
CN(CC(=O)Nc1cccc(F)c1)C(=O)C1CCN(C(=O)c2ccc(Cl)cc2)CC1 was tested, and the “hERG current change (%, negative = inhibition) at 10uM” value was -55.5%.
With Cc1ccc(CNCC(O)(c2ccc(F)cc2)c2ccc(F)cc2)cc1 the “hERG current change (%, negative = inhibition) at 10uM” value was -56.4%.
For O=C(CC(c1ccccc1)c1cc(Cl)ccc1O)N1CCOCC1 (stereo not shown), the “hERG current change (%, negative = inhibition) at 10uM” value was -15.1%.
With Cc1cc(N2CCC(C(=O)Nc3ccc(F)cc3)CC2)nc(-c2ccccc2)n1 the “hERG current change (%, negative = inhibition) at 10uM” value was -32.9%.
Cc1cc(N/N=C\c2ccccc2)nc(-c2ccccc2O)n1 was tested, and the “hERG current change (%, negative = inhibition) at 10uM” value was 4.95%.
O=C(C[n+]1cccc(CO)c1)Nc1nc2ccccc2s1.[Cl-] was tested, and the “hERG current change (%, negative = inhibition) at 10uM” value was -9.18%.
Cc1ccc(S(=O)(=O)c2nc(NN(C)C)sc2Cl)cc1 was tested, and the “hERG current change (%, negative = inhibition) at 10uM” value was -5.48%.
For CCCCCn1c(=O)c(C(=O)Nc2cccc(C)c2)c(O)c2ccccc21, the “hERG current change (%, negative = inhibition) at 10uM” value was 20.7%.
With Cc1ccccc1C1=NC(C(F)(F)F)(C(F)(F)F)c2c(n(C)c(=O)n(C)c2=O)N1 the “hERG current change (%, negative = inhibition) at 10uM” value was 3.5%.
